The text below walks through data of PubChem BioAssay (NCATS).

The structures appear in SMILES notation. Results filed as inconclusive are left out. Activity calls are given as the source filed them. Calls come from the whole dose curve; as a rule, active = well fitted inhibition curve with a large enough effect; inconclusive = small, poorly fitted or top-dose-only effect; inactive = no such curve, though single readings can be large or run the other way.

The first assay in a line: qHTS assay for measurement of the activity of small molecule inhibitors on Zika virus induced Caspase-3 activity in human astrocytoma cells (AID 1224859).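 Note: plate controls were ZIKV-infected untreated cells for no effect and uninfected cells for full effect.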 The following applies: SNB-19 ZIKV-induced caspase-3/7, luminescence, 6 h; series mostly up to 45.7 µM; activity change, negative = inhibition: at the top concentration. In a few lines:
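Readout is luminescence from Caspase-Glo 3/7 added after a 6 h ZIKV infection (2 FFU/cell) of compound-pretreated (1 h) SNB-19 cells; data expressed as % inhibition versus uninfected and infected wells.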
Turning to `COc1ccc(C(C)=O)c(O)c1`, the “activity change, negative = inhibition” value is -2.47% (inactive). Still for that read-out and setting: as for `O=C(C=Cc1ccc(CN(CCO)CCc2c[nH]c3ccccc23)cc1)NO`, the figure is 31.2% (inactive). Still for that read-out and setting: the figure for `COc1cc(C)c(C=CC(C)=CC=CC(C)=CC(=O)O)c(C)c1C` is -6.16% (inactive); for `C[C@H](O)[C@@H]1C(=O)N2C(C(=O)O)=C(S[C@@H]3CN[C@H](CNS(N)(=O)=O)C3)[C@@H](C)[C@@H]12` it is 13.6% (inactive); for `C#C[C@]1(O)CC[C@@H]2[C@@H]3CCC4=CC(=O)CC[C@@H]4[C@H]3CC[C@@]21CC` it is -19.4% (inactive).

The nature of a further assay: qHTS Screen of the MIPE 4.0 Collection Against Ewings Sarcoma (RDES) (AID 1259252).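 For viability (percent of control): 100% = DMSO-treated cells and 0% = medium-only wells without cells.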 Note: nearly all actives have a fitted effect of over 35% in size. Note: potency is the fitted concentration of half-maximal effect. The following applies: RD-ES Ewing sarcoma viability, CellTiter-Glo, 48 h; series mostly up to 45.8 µM; viability (percent of control): at the top concentration. The essentials: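 Dose series incubated 48 h with cells in RPMI plus 5% FBS, glutamine and penicillin/streptomycin; cell viability then quantified via CellTiter-Glo.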
(In general: In qHTS, concentration-response curves come from the screen itself.)
In the case of `O=C(O)CCCCCC(=O)NN=C1CCCC1`, the “viability (percent of control)” value was 104% (inactive). On the same count and under the same terms, the figure for `CC(C)(C)[N+]([O-])=Cc1ccc(S(=O)(=O)O)cc1S(=O)(=O)O` is 128% (inactive); for `C[C@@]12C[C@@]3(O)O[C@@H](O1)[C@]1(COC(=O)c4ccccc4)[C@@H]3C[C@@]12O[C@@H]1O[C@H](CO)[C@@H](O)[C@H](O)[C@@H]1O` it is 117% (inactive).

For `Cc1cncc2cccc(S(=O)(=O)N3CCCN(C(=O)CN)C[C@@H]3C)c12`, the Potency is 8.33 µM (active).

Regarding `O=C(O)C=Cc1ccc(Cn2ccnc2)cc1`, the “viability (percent of control)” value was 119% (inactive). Same read-out and setting: as for `O=C(CN1C(=O)C2(CCCC2)NC[C@H]1c1cc(F)cc(F)c1)Nc1ccc2c(c1)C[C@@]1(C2)C(=O)Nc2ncccc21`, the figure is 118% (inactive).

In the case of `CCN1CCN(C(=O)N[C@H](C(=O)N[C@@H]2C(=O)N3C(C(=O)O)=C(CSc4nnnn4C)CS[C@@H]23)c2ccc(O)cc2)C(=O)C1=O`, the “viability (percent of control)” value was 110% [at 15.3 µM] (inactive).

Turning to `Cc1ccc(-n2[nH]c(C)c(N=Nc3cccc(-c4cccc(C(=O)O)c4)c3O)c2=O)cc1C`, the Potency was 18.7 µM (active).

On to `NC(=NCCCCCCN=C(N)N=C(N)Nc1ccc(Cl)cc1)N=C(N)Nc1ccc(Cl)cc1`, for which the Potency was 2.96 µM (active).
